For 26 compounds, growth results are on record in PubChem BioAssay (NCI).

Compounds without any hit were thinned out: in the full panel of roughly 83,000, 20% have a hit.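 48-hour exposure, single concentration, 96-well plates; percent growth endpoint where 0 means no net growth. Active: below 10.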 Values without a mark were called inactive. Active and inactive are the calls of the source.

Experiment in all cases: NCI-60 one-dose screen, 48 h (100 = growth as untreated, 0 = no growth, -100 = all killed)
What all share (conditions): 10 µM unless noted

The subject of assay [1] is NCI-H23 lung.
Assay [2] deals with NCI-H226 lung.
The test system of assay [3] is NCI-H322M lung.
Assay [4] relates to HOP-62 NSCLC.
For assay [5], the system named is NCI-H460 lung.
For assay [6], the system named is HOP-92 NSCLC.
In assay [7] the test system is NCI-H522 lung.
For assay [8], the system named is A549/ATCC NSCLC.
Assay [9] relates to 786-0 renal.
For assay [10], the system named is COLO 205 colon.

As for `O=C(NNC(=O)c1ccc(OCc2nc3ccc(Cl)cc3[nH]2)cc1)Nc1ccc(Cl)c(C(F)(F)F)c1`, the growth in assay [1] was 35.9%; in assay [2], 64.1%; in assay [3], 43.6%; in assay [4], 68.4%; in [5], 38.1%; in assay [6], -1.57% (active). Moreover, the growth in assay [7] was 49%; in assay [8], 57.1%; in assay [9], 70.1%; in [10], 85.6%.
Take `C=CC(=O)N1CCN(c2ccc3nc4c(nc3c2C(F)(F)F)C(=O)c2ncccc2C4=O)CC1`: the growth was -61.5% (active) in [1]; 63.8% in assay [2]; 10.2% in [3]; 39.9% in assay [4]; -34.3% (active) in assay [5]; -3.31% (active) in [6]. Moreover, the growth in [7] is -8.31% (active); in assay [8], 2.38% (active); in [9] it was 22%; in assay [10], -22.8% (active).
In the case of `OC1CCC(Cn2c(C(F)(F)F)cc3c(Cl)ncnc32)CC1` (stereo not given), the growth in [1] is -26% (active); in assay [2], 64.4%; in assay [3], -13.9% (active); in [4], 13.3%; in assay [5] it was -43.6% (active); in assay [6], 78.2%. The growth in assay [7] is -81.3% (active); in assay [8] it was 94%; in [9] it was 92.7%; in assay [10] it was 60.2%.
Consider `N#Cc1c(-c2ccc(F)cc2)nc(SCc2ccc(F)cc2)nc1N1CCNCC1`, for which the growth was -61.3% (active) in assay [1]; 76.9% in assay [2]; 36.1% in [3]; -65.4% (active) in [4]; -85.1% (active) in assay [5]; -64.9% (active) in assay [6]. Also, the growth in assay [7] was -70.4% (active); in [8], -74.8% (active); in [9], -79.1% (active); in assay [10], -68.8% (active).
`CCOc1ccc(-c2cc(-c3cc(C(C)C)c(O)cc3C)nn2-c2ccc(S(N)(=O)=O)cc2)cc1`: the growth in [1] was 27.6%; in assay [2], 67.4%; in assay [3], 66.6%; in [4], 65.4%; in [5], 23.9%; in assay [6], 47.4%. The growth is 1.3% (active) in [7], 32% in assay [8], 37.1% in assay [9] and 131% in assay [10].
As for `Cc1cccc(/C=C/c2ccc(NC(=S)NCCCCN(C)C)cc2)c1`, the growth in assay [1] was -99.7% (active); in [2] it was -72.1% (active); in [3] it was -91.1% (active); in assay [4], -67.4% (active); in [5], -85.5% (active); in assay [6], -57.2% (active). For the same compound, the growth was -73.7% (active) in assay [7], -57.9% (active) in [8], -57.4% (active) in [9] and -69.5% (active) in [10].
As to `COc1ccc(-c2cc(-c3ccccc3)c(C#N)c(=O)[nH]2)cc1S(N)(=O)=O`, the growth is 106% in assay [1]; 103% in [2]; 113% in [3]; 97.6% in [4]; 104% in [5]; 110% in assay [6]. Moreover, the growth in assay [7] is 93.3%; in assay [8], 98.7%; in assay [9], 94.7%; in [10], 118%.
With `CC(C)CN1C(=O)/C(=C\C(=O)c2cc3ccccc3oc2=O)c2ccccc21`, the growth was 90.5% in [1]; 83.5% in assay [2]; 96.7% in assay [3]; 97.9% in assay [4]; 103% in assay [5]; 104% in [6]. The growth was 31.5% in [7], 109% in assay [8], 105% in assay [9] and 26.8% in [10].
As to `Cc1nc2sccn2c1-c1nnc(SCc2ccccc2)o1`, the growth in assay [1] is 86.1%; in assay [2], 75.5%; in assay [3], 90.4%; in [4], 99.9%; in [5] it was 99.6%; in [6], 71.9%. Further, the growth was 78.2% in assay [7], 91.2% in assay [8], 76.1% in assay [9] and 112% in assay [10].
For `Cc1nn(-c2ccccc2)c2nc(C)n(CC(=O)N/N=C/c3cccc([N+](=O)[O-])c3)c(=O)c12`, the growth in assay [1] was 102%; in assay [2] it was 100%; in [3], 98.1%; in assay [4], 96.1%; in assay [5], 106%; in [6], 91.9%. In addition, the growth is 92.7% in assay [7], 91.9% in assay [8], 84% in assay [9] and 120% in assay [10].
For the compound `COc1ccc(-c2cc(-c3cc(C(C)C)c(O)cc3C)nn2-c2ccc(S(N)(=O)=O)cc2)cc1`, the growth in [1] is 41.5%; in assay [2] it was 78.6%; in [3], 72.3%; in [4], 51.5%; in assay [5], 33.8%; in assay [6] it was 45.4%. Also, the growth was 6.99% (active) in [7], 40.4% in assay [8], 25.5% in assay [9] and 122% in assay [10].
Turning to `Cc1ccc(O)cc1Nc1nc(SCCN2CCOCC2)nc2c1cnn2CC(Cl)c1ccc(Br)cc1` (stereo not given), the growth was 13.7% in assay [1]; 27.5% in assay [2]; 73.5% in [3]; 23% in assay [4]; 9.59% (active) in [5]; -19.8% (active) in [6]. In addition, the growth in assay [7] was 15.8%; in [8], -9.82% (active); in assay [9], 11.1%; in [10], 85.9%.
`O=C1NC(=NC23CC4CC(CC(C4)C2)C3)N/C1=C\c1ccc2ncccc2c1`: the growth in assay [1] was -15.2% (active); in assay [2], -38.5% (active); in assay [3] it was 22.6%; in [4] it was -64.4% (active); in assay [5], -68.8% (active); in assay [6], -11.7% (active). The growth in assay [7] was -37% (active); in [8] it was -46.3% (active); in assay [9] it was -51% (active); in assay [10], 19.5%.
Regarding `COc1ccc([C@H]2C(C(=O)c3ccc(Cl)cc3)C3(N[C@@H]2c2ccccc2)C(=O)Nc2ccccc23)cc1` (stereo not given in full), the growth was 21.2% in assay [1]; 24.9% in [2]; 54.5% in assay [3]; 51% in [4]; 18.3% in assay [5]; 23% in assay [6]. In addition, the growth in [7] is 29.5%; in assay [8] it was 31%; in assay [9], 28.4%; in assay [10], -6.01% (active).
Regarding `C=CCn1c(O)c(N=Nc2nc(-c3cc4ccccc4oc3=O)cs2)c2ccccc21`, the growth was 35.4% in assay [1]; 74.2% in assay [2]; 101% in [3]; 80.8% in assay [4]; 18.3% in assay [5]; 85% in assay [6]. Further, the growth in assay [7] is 58.3%; in [8] it was 24.7%; in assay [9], 47.3%; in [10], 18.1%.
`CN(C)CCOc1ccc(C(=O)C2[C@H](c3ccc(Cl)cc3)[C@@H](c3ccccc3)NC23C(=O)Nc2ccc(Cl)cc23)cc1` (stereo not given in full): the growth in assay [1] is -93.2% (active); in [2], -82.3% (active); in assay [3], -91.1% (active); in assay [4], -82.6% (active); in assay [5], -87.4% (active); in assay [6], -89.9% (active). The growth in [7] was -91.7% (active); in [8], -77.9% (active); in assay [9], -94% (active); in assay [10] it was -76.9% (active).
With `CCOC(=O)/C(F)=C/C1CC1CCc1ccc(OCC)cc1` (stereo not given), the growth in assay [1] is 87.3%; in assay [2], 86.8%; in assay [3] it was 82.5%; in [4] it was 124%; in [5] it was 59.2%; in assay [6], 91.7%. The growth in assay [7] was 97.5%; in assay [8], 50.5%; in assay [9], 105%; in assay [10], 41.8%.
For the compound `O=C(Nc1nc2ccc([N+](=O)[O-])cc2s1)Nc1ccccc1F`, the growth in [1] is 6.62% (active); in assay [2], 10.9%; in [3], 8.1% (active); in assay [4] it was 6.89% (active); in [5] it was 2.96% (active); in assay [6] it was -3.78% (active). For the same compound, the growth in assay [7] was -16.6% (active); in assay [8], 12.2%; in assay [9] it was 7.95% (active); in assay [10] it was 21.9%.
Turning to `COc1ccc(/C=C/C(=O)c2ccc(S(=O)(=O)NCCNc3nc(N(C)C)nc(N4CCOCC4)n3)cc2)cc1`, the growth in [1] is 97.7%; in assay [2] it was 89.6%; in assay [3], 91.7%; in assay [4], 102%; in assay [5], 104%; in assay [6], 93.1%. The growth in assay [7] was 64.7%; in assay [8] it was 91.5%; in [9] it was 80.1%; in assay [10], 110%.
As for `O=C1Nc2ccccc2/C1=C\c1ccc(OCC(=O)c2ccc(Br)cc2)cc1`, the growth in assay [1] is 50.9%; in [2], 71.6%; in assay [3], 87.5%; in assay [4], 104%; in assay [5], 58.5%; in assay [6], 75.5%. Besides, the growth was 61.4% in [7], 58.4% in assay [8], 89.8% in assay [9] and 65.9% in assay [10].
On to `Nc1nn2c(-c3cc4ccccc4oc3=O)ccnc2c1N=Nc1ccccc1`, for which the growth in assay [1] is 12.5%; in assay [2], 35.1%; in assay [3], 65.4%; in assay [4], 22.3%; in [5], 44.4%; in assay [6] it was 30.2%. Besides, the growth is 25.3% in assay [7], 100% in [8], 41.4% in [9] and 114% in [10].
For `O=C(Cn1c(/C=C/c2ccc([N+](=O)[O-])cc2)nc2ccccc2c1=O)Nc1ccccc1`, the growth in assay [1] is 54.9%; in assay [2], -0.971% (active); in assay [3], 67.2%; in assay [4], 49%; in [5], 52.5%; in assay [6] it was 52.1%. The growth was 79.5% in [7], 75.7% in [8], 47.2% in assay [9] and 67.2% in [10].
Regarding `CCCCC[C@@H]1C/C=C(\C)[C@@H](O)C(C)(C)C(=O)[C@@H](C)/C=C(\C)[C@@H]2C[C@H](O)C[C@](O)(CC(=O)O1)O2`, the growth in assay [1] was 31%; in assay [2], 14%; in assay [3] it was 82%; in [4] it was 68.7%; in [5], 49.6%; in assay [6] it was 60.4%. The growth in assay [7] was 12.5%; in assay [8], 36.8%; in assay [9], 65.8%; in [10], 37.6%.
Turning to `O=c1[nH]c2ccccc2cc1COc1ccc(Nc2nccc(-c3ccc(Cl)cc3)n2)cc1`, the growth is 95.9% in assay [1]; 103% in assay [2]; 107% in [3]; 87.1% in assay [4]; 103% in assay [5]; 97.7% in assay [6]. The growth is 89.1% in [7], 101% in assay [8], 88.2% in [9] and 116% in assay [10].
On to `CC[C@]12C=CCN3CC[C@]4(C(=C(C(=O)OC)C1)Nc1cc(OC)c([C@@H]5[C@H]6O[C@H]6[C@@]6(CC)CC(C(=O)OC)=C7Nc8cc(O)ccc8[C@@]78CCN5[C@@H]68)cc14)[C@@H]32`, for which the growth in assay [1] was -18.8% (active); in assay [2], -58.1% (active); in assay [3] it was 33.6%; in assay [4], 32.2%; in [5], -68.4% (active); in assay [6] it was -41.9% (active). Besides, the growth in assay [7] is -31.2% (active); in [8], 17.2%; in assay [9], -8% (active); in [10] it was -70.2% (active).
In the case of `COc1cc(/C=C/C(=O)c2cnn(-c3cc(=O)[nH]c4ccc(C)cc34)c2C)cc(OC)c1OC`, the growth in assay [1] was -45% (active); in assay [2] it was -17.8% (active); in assay [3], 9.59% (active); in assay [4], 2.27% (active); in [5], 8.08% (active); in assay [6], 50.6%. In addition, the growth in assay [7] was -87.1% (active); in [8], 6.23% (active); in [9] it was -27% (active); in assay [10], -91.6% (active).
